These results are taken from PubChem BioAssay.

Experiment [1] relates to Wnt5a (protein binding on small-molecule microarray). Nature of the experiment: small molecules binding Wnt5a protein – biophysical, small-molecule microarray, 635/667 nm fluorescence, primary screen (AID 1142).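 Also: fluorescence read at 667 nm with signal to noise per printed feature.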 Conditions: 635 nm fluorescence, higher = more signal.
Experiment [2] can be described thus: ATP-based viability of Huh7 replicon cells – cell-based, CellTiter-Glo luminescence, basal, 48 h, cytotoxicity control for HCV replication inhibitor project, primary screen (AID 1143).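 Also: Huh7 hepatoma cells carrying a hepatitis C replication reporter with no stimulus; test concentration not given here.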 To be noted: higher = more signal, called active from +8 up or from −8 down. (In general: Replicon systems follow genome replication, usually without infectious particles.)
The nature of experiment [3]: Pseudomonas biofilm growth suppression – PAO1 strain, BacTiter-Glo luminescence, LB-PBS, primary screen (AID 1144). Conditions: P. aeruginosa PAO1 biofilm, 12 h, higher = more signal.
Experiment [4] can be described thus: basal CRE-LacZ reporter activity in PC12 – cell-based, unstimulated, primary screen (AID 1145). Conditions: no forskolin, luminescence, 4.5 h, higher = more signal, called active from +8 up or from −8 down.
Experiment [5] in a line: forskolin-driven CRE-LacZ activity in PC12 – cell-based, CRE-LacZ reporter, forskolin-stimulated, primary screen (AID 1146).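 Also: PC12 cells with 6xCRE LacZ reporter stimulated by forskolin 10 µM; beta-galactosidase reporter signal reflecting CREB driven transcription.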 To be noted: luminescence, 4.5 h, higher = more signal, called active from +8 up or from −8 down.
The target of experiment [6] is Streptavidin (Streptomyces avidinii) (UniProt P22629). Nature of the experiment: compounds binding control protein streptavidin – biophysical, small-molecule microarray, 635/667 nm fluorescence, artefact control for SMM compound annotation, primary screen (AID 1147).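 Also: signal reflects streptavidin binding to arrayed compounds as a control protein.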 To be noted: higher = more signal.
Streptavidin (Streptomyces avidinii), sequence (P22629 whole entry, looked up): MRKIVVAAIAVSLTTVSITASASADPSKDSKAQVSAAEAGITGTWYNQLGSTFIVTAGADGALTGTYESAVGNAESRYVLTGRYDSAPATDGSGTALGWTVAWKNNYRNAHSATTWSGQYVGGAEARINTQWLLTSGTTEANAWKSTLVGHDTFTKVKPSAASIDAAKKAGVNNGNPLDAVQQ
The nature of experiment [7]: probe aInhba binding on compound microarray – biochemical, small-molecule microarray, 635/667 nm fluorescence, primary screen (AID 1148).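 Also: score merges 667nm spot fluorescence with signal-to-noise for antibody binding to printed compounds.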 To be noted: higher = more signal.
Experiment [8] has as its target Torsin-1A (Homo sapiens) (UniProt O14656). Nature of the experiment: TOR1A wild-type binding on microarray – cell lysate, small-molecule microarray, lysate, 635/667 nm, primary screen (AID 1149). Conditions: COS7 hTOR1A-WT lysate, 635 nm fluorescence, higher = more signal.
Experiment [9] has the same target. Kind of experiment: torsin A mutant lysate binding on microarrays – cell lysate, small-molecule microarray, COS7 lysate, 635/667 nm fluorescence, primary screen (AID 1150).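 Also: score pools 667 nm emission and signal to noise measuring lysate protein binding.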 Conditions: COS7 hTOR1A mutant lysate, 635 nm fluorescence, higher = more signal.
Experiment [10] relates to Sonic hedgehog protein (Shh). Kind of experiment: Sonic hedgehog microarray binding compounds – biochemical, small-molecule microarray, 635/667 nm fluorescence, primary screen (AID 1151).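 Also: Shh protein binding to compounds spotted on small-molecule microarray slides; score combines spot fluorescence intensity with signal-to-noise across triplicate slides.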 Conditions: 635 nm fluorescence, higher = more signal.

Structures are written as SMILES. Calls of active or inactive are those of the source. Unless noted, no rule for the calls is given here.

Torsin-1A (Homo sapiens), sequence (O14656 whole entry, looked up): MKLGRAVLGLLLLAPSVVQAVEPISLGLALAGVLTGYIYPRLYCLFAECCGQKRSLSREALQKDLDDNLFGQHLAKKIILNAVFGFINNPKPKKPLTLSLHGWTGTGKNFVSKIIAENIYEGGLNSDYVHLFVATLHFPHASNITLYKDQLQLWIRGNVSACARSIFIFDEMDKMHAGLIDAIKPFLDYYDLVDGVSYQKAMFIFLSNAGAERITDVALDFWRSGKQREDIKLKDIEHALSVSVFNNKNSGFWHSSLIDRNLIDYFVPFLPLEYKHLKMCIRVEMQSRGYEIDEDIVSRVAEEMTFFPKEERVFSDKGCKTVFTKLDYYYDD

Consider `COC(=O)CC=C[C@@H](C)[C@@H](C=NOC(C)CN1CCCc2nc(C)c(C)cc21)OC` (stereo not given in full), for which the composite z-score is 0.17 in [1]; 1.21 in experiment [6]; 0.098 in experiment [7]; 0.254 in the experiment with Torsin-1A (Homo sapiens) [8]; 0.0852 with Torsin-1A (Homo sapiens) [9]; 0.655 in [10]. Besides, the z-score was 0.431 (inactive) in [2], 0.764 (inactive) in experiment [3], -0.64 (inactive) in [4] and 0.632 (inactive) in experiment [5].

Take `C#CCCCON=C1C[C@@H](O)[C@@H](O)[C@@H]2[C@@H]3C(=O)N(Cc4ccccc4)C(=O)[C@@H]3CC[C@@H]12`: the composite z-score in [1] was 0.087; in experiment [6] it was -0.382; in [7], -0.0675; with Torsin-1A (Homo sapiens) [8] it was 0.103; with Torsin-1A (Homo sapiens) [9] it was 0.0159; in experiment [10] it was -0.523. Also, the z-score in experiment [2] is -0.0439 (inactive); in experiment [3], 0.943 (inactive); in [4], -0.476 (inactive); in experiment [5], 0.174 (inactive).

For the molecule `COC(=O)CC=C[C@@H](C)[C@@H](C=NO[C@H](C)c1cn([C@H](CO)Cc2ccccc2)nn1)OC`, the composite z-score in [1] was 0.247; in experiment [6], 0.21; in [7], -0.128; in the experiment with Torsin-1A (Homo sapiens) [8] it was 1.09; with Torsin-1A (Homo sapiens) [9] it was 1.78; in [10], 1.08. Further, the z-score in experiment [2] was -0.742 (inactive); in experiment [3] it was 0.226 (inactive); in [4], 0.359 (inactive); in experiment [5] it was 0.303 (inactive).

Take `CC(C)(C)N1C(=O)[C@H]2[C@H]3[C@H](O)[C@H](O)CC(=NOCc4ccccc4)[C@H]3CC[C@H]2C1=O`: the composite z-score in experiment [1] is 0.0771; in experiment [6], 1; in experiment [7], 0.0342; with Torsin-1A (Homo sapiens) [8] it was -0.65; with Torsin-1A (Homo sapiens) [9] it was 0.155; in experiment [10], -0.587. The z-score was 0.899 (inactive) in experiment [2], -0.192 (inactive) in experiment [3], 0.968 (inactive) in experiment [4] and 0.183 (inactive) in experiment [5].

For `C=CC[C@@H]1C=C[C@H](ON=C(C)CCN2CCc3nc(-c4ccccc4)c(-c4ccccc4)cc3C2)[C@@H](CO)O1`, the composite z-score in [1] was 0.0399; in experiment [6], 0.313; in [7], -0.0719; with Torsin-1A (Homo sapiens) [8] it was 0.593; with Torsin-1A (Homo sapiens) [9], 0.415; in experiment [10] it was 1.12. Besides, the z-score is -0.648 (inactive) in [2], -0.117 (inactive) in experiment [3], -0.0033 (inactive) in [4] and -1.03 (inactive) in [5].

On to `CCCNC(=O)OC[C@H]1O[C@H](CCON=C(C)C)C=C[C@@H]1Oc1ccc(OC)cc1`, for which the composite z-score was -0.0092 in experiment [1]; 0.102 in experiment [6]; -0.0791 in experiment [7]; -0.0198 with Torsin-1A (Homo sapiens) [8]; -0.0963 in the experiment with Torsin-1A (Homo sapiens) [9]; -0.318 in [10]. Besides, the z-score in [2] is 0.599 (inactive); in [3], -0.523 (inactive); in experiment [4], -0.152 (inactive); in [5] it was -0.315 (inactive).

Consider `CCOC(=O)[C@H](CC(C)C)NC(=O)CCC1CC(OC(=O)NCCc2ccc(F)cc2)CC2(CCCC(COC(=O)NCCc3ccccc3OC)O2)O1` (stereo not given in full), for which the composite z-score was 0.145 in experiment [1]; 0.805 in experiment [6]; -0.0736 in experiment [7]; 0.0877 with Torsin-1A (Homo sapiens) [8]; 0.528 with Torsin-1A (Homo sapiens) [9]; 0.567 in experiment [10]. Besides, the z-score was -0.451 (inactive) in [2], -0.256 (inactive) in experiment [3], 1.64 (inactive) in experiment [4] and 0.135 (inactive) in [5].

Regarding `O=C(NN=C1C[C@@H](O)[C@@H](O)[C@@H]2[C@@H]3C(=O)N(C4CCCCC4)C(=O)[C@@H]3CC[C@@H]12)OCc1ccccc1`, the composite z-score in [1] was -0.03; in experiment [6] it was -0.225; in experiment [7], -0.384; with Torsin-1A (Homo sapiens) [8] it was 0.205; with Torsin-1A (Homo sapiens) [9] it was -0.0666; in [10] it was -0.364. For the same molecule, the z-score was 0.0845 (inactive) in experiment [2], 1.15 (inactive) in [3], 1.79 (inactive) in experiment [4] and 0.0171 (inactive) in experiment [5].

As to `CCc1cc2c(nc1CC)CCN(CCC(C)=NO[C@@H](C)c1cn([C@H](CO)Cc3ccccc3)nn1)C2`, the composite z-score in experiment [1] was -0.144; in experiment [6], 0.453; in experiment [7], -0.0087; with Torsin-1A (Homo sapiens) [8], 1.1; in the experiment with Torsin-1A (Homo sapiens) [9], 0.216; in experiment [10], 0.961. In addition, the z-score in [2] is -0.519 (inactive); in experiment [3], 0.434 (inactive); in experiment [4] it was -0.892 (inactive); in experiment [5] it was -1.03 (inactive).

`CCOC(=O)[C@H](CC(C)C)NC(=O)CCC1CC(OC(=O)NCc2cccc3ccccc23)CC2(CCCC(COC(=O)NCc3cccc(C(F)(F)F)c3)O2)O1` (stereo not given in full): the composite z-score in experiment [1] is -0.0645; in experiment [6], 0.626; in [7], -0.0872; in the experiment with Torsin-1A (Homo sapiens) [8], 0.27; with Torsin-1A (Homo sapiens) [9] it was 0.261; in [10] it was 0.258. In addition, the z-score in experiment [2] was -0.0149 (inactive); in [3], -0.658 (inactive); in experiment [4], 0.288 (inactive); in [5], -0.274 (inactive).

Take `COC(=O)[C@H](C)NC(=O)CCC1CC(OC(=O)NCc2ccc3c(c2)OCO3)CC2(CCCC(COC(=O)NCC(c3ccccc3)c3ccccc3)O2)O1` (stereo not given in full): the composite z-score in [1] was 0.6; in experiment [6], 0.693; in experiment [7], -0.0719; with Torsin-1A (Homo sapiens) [8] it was 0.0104; with Torsin-1A (Homo sapiens) [9], 0.947; in experiment [10] it was 1.97. Also, the z-score in [2] is -4.67 (inactive); in experiment [3] it was -0.405 (inactive); in experiment [4], -0.437 (inactive); in experiment [5], 1.96 (inactive).

Turning to `C=CC[C@@H]1C=C[C@H](ON=C2[C@H]3CCn4c(=O)n(-c5ccccc5)c(=O)n4[C@H]3[C@H](O)[C@@H]3O[C@H]23)[C@@H](CO)O1`, the composite z-score in [1] is 0.132; in experiment [6] it was 0.43; in experiment [7], -0.0736; in the experiment with Torsin-1A (Homo sapiens) [8], -0.207; with Torsin-1A (Homo sapiens) [9] it was 0.369; in [10], 0.23. Also, the z-score in experiment [2] is 1.17 (inactive); in [3], -0.0199 (inactive); in [4], 0.164 (inactive); in experiment [5] it was 0.312 (inactive).

`COC(=O)CC=C[C@@H](C)[C@@H](C=NOCC[C@@H]1C=C[C@H](OC(C)=O)[C@@H](COC(C)=O)O1)NS(=O)(=O)c1ccc(C)cc1`: the composite z-score in experiment [1] is 0.146; in [6] it was -0.376; in experiment [7], -0.0523; in the experiment with Torsin-1A (Homo sapiens) [8], 1.14; with Torsin-1A (Homo sapiens) [9], 1.44; in experiment [10], 0.554. Besides, the z-score in [2] was 0.415 (inactive); in experiment [3], 0.493 (inactive); in experiment [4] it was 1.28 (inactive); in experiment [5] it was 0.378 (inactive).

Take `COc1ccc(O[C@H]2C=C[C@@H](c3ccccc3)O[C@@H]2CON=C(C)CCC(=O)OC[C@H]2O[C@H](c3ccccc3)C=C[C@@H]2Oc2ccc(OC)cc2)cc1`: the composite z-score in experiment [1] is -0.874; in experiment [6] it was 0.204; in experiment [7] it was -0.0136; with Torsin-1A (Homo sapiens) [8], -2.42; with Torsin-1A (Homo sapiens) [9] it was -1.43; in [10] it was 2.02. The z-score in [2] is -0.461 (inactive); in experiment [3], 0.107 (inactive); in experiment [4], -0.887 (inactive); in experiment [5] it was 0.593 (inactive).

For the molecule `CO[C@@H]1COC(=O)CC=C[C@@H](C)[C@@H]2C=C[C@H](O)[C@@H](COC(=O)CC=C[C@H]1C)O2`, the composite z-score in [1] is -0.186; in experiment [6] it was -0.0274; in experiment [7], -0.255; with Torsin-1A (Homo sapiens) [8] it was 2.58; with Torsin-1A (Homo sapiens) [9] it was 1.72; in [10], 2.13. For the same molecule, the z-score in experiment [2] was -0.256 (inactive); in experiment [3], 0.177 (inactive); in experiment [4], 0.877 (inactive); in experiment [5], -0.0355 (inactive).
